# Source: PubChem
# PrP 5UTR inh = inhibition of PrP 5' UTR reporter expression; AID 488862, 2010; inhibition, % (no concentration beside the values); 340,000 compounds, 0.35% hits; cell-based PrP 5' UTR mRNA reporter, plate reader; in the data active = inhibition above about 52%; note: 0 = median of the neutral control wells
# PrPC TRFRET = inhibitors of human cell surface prion protein PrPC, primary screen, cell-based, TR-FRET | TR-FRET read-out | inhibition, % at 13.8 µM | AID 720596, 2013 | 370,000 compounds, 0.43% hits | Major prion protein (Homo sapiens), P04156; in the data active = inhibition above about 24%; note: 0% = median of the test wells and 100% = reference compound wells
# Mtb hypoxia rep = PubChem AID 1159583; 300,000 compounds, 0.1% hits; fluorescence inhibition, % (no concentration beside the values); M. tuberculosis hypoxia-regulated fluorescent reporter, fluorescence; in the data active = fluorescence inhibition mostly above about 23%, no sharp cut-off; inactive = mostly below about 17%
# RecA intein inh = Mtb RecA intein splicing inhibitors, primary screen, biochemical, fluorescence, HTS; Protein RecA (Mycobacterium tuberculosis (strain ATCC 25618 / H37Rv)), P9WHJ3; cell-free RecA intein splicing; inhibition, % (test concentration not listed); 290,000 compounds, 0.75% hits; AID 2221, 2009; in the data active = inhibition above about 30%; inconclusive = no clear call, values can overlap the other calls;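 note: 0% = vehicle wells and 100% = reference inhibitor control wells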
# Target sequence (P9WHJ3 whole entry, looked up): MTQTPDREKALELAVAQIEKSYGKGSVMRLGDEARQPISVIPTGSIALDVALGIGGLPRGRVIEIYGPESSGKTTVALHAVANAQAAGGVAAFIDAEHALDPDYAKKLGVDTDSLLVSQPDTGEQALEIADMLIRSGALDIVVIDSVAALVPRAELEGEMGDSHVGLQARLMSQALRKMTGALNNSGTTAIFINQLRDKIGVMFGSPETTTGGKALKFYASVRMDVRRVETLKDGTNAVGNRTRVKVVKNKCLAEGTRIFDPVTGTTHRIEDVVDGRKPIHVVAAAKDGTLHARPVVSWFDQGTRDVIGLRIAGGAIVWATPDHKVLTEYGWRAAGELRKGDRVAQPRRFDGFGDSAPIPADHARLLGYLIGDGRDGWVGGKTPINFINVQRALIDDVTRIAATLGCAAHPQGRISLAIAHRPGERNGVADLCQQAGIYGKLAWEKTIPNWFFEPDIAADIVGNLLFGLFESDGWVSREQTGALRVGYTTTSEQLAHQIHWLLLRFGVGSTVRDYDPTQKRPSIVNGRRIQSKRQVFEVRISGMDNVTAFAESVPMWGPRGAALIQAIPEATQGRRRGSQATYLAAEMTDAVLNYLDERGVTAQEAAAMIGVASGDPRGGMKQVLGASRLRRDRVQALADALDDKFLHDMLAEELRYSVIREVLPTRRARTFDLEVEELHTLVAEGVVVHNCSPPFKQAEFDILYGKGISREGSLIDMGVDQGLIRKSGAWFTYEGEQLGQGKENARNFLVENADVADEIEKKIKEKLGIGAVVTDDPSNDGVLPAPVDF
# BJeLR lethal = MLPCN primary cell-based screen for lethality selective to Ras in HRASV12 cells | BJeLR (HRASV12) viability, CellTiter-Glo ATP luminescence, 48 h | inhibition, % (concentration not given with the values) | 300,000 compounds, 0.17% hits; in the data active = inhibition above about 50%; inconclusive = no clear call, values can overlap the other calls
# SARS 3CLpro inh = SARS-CoV 3CLpro protease inhibitors, primary screen, biochemical, quenched FRET | Replicase polyprotein 1ab (Severe acute respiratory syndrome coronavirus), P0C6X7 | recombinant SARS-CoV 3CLpro, quenched FRET peptide cleavage | inhibition, % at 6 µM | 290,000 compounds, 0.14% hits | AID 1706, 2009; in the data active = inhibition above about 12%
# PrP UTR cherry = prion 5' UTR mRNA inhibition, cherry-pick retest. shares compounds with PrP 5UTR inh. cell-based prion protein 5' UTR reporter, plate reader. inhibition, % at 2.5 µM. 1,100 compounds, 48% hits. AID 504592, 2011; in the data active = inhibition above about 54%; inconclusive = no clear call, values can overlap the other calls
# * hit, by the source's call; ? = inconclusive; . = no result given. The list is not random: actives were taken first. Their share in the collection is about 1.4%.
SMILES,PrP 5UTR inh,PrPC TRFRET,Mtb hypoxia rep,RecA intein inh,BJeLR lethal,SARS 3CLpro inh,PrP UTR cherry
COc1ccc(S(=O)(=O)Nc2cccc3c2OC(CN(C)C(=O)Nc2ccc(C(F)(F)F)cc2)C(C)CN(C(C)CO)C3=O)cc1 (stereo not given),.,.,6.2,.,.,.,.
COc1ccc(/C=C2\SC(=S)N(CCC(=O)NCCCn3ccnc3)C2=O)cc1,-16.2,-9.6,4.6,15.7,3.6,-7.3,.
COC(=O)CCC(=O)NC(=S)Nc1sc(C)c(C)c1C(N)=O,67.4*,8.7,.,-3.4,31.1,-1.4,85.5*
CCOC(=O)C1(Cc2ccccc2)CCCCCC1=O (stereo not given),55.4*,-1.0,.,.,.,.,0.6
CC(=NNc1ccc2ccccc2n1)c1ccccc1O,66.7*,3.4,.,.,.,.,47.0
CCN(CC)c1ccc(C(=C2C=CC(=[N+](CC)CC)C=C2)c2ccc(N(CC)CC)cc2)cc1,52.5*,-142.7,100.2*,.,.,.,?
CCN(CC)S(=O)(=O)c1ccc(N2CCOCC2)c(NC(=O)c2cc(-c3ccccn3)nc3ccccc23)c1,66.5*,-2.5,-9.4,6.2,7.7,0.9,23.8
COC(=O)C1=C(c2cccc(C#N)c2)CC2CCC1N2C(=O)NC1CCCCC1 (stereo not given),.,.,4.3,.,.,.,.
NC(=O)C1=CC(c2ccc(C(F)(F)F)cc2)CC(OCCCCO)O1 (stereo not given),.,.,9.2,.,.,.,.
CN(CCC=C1c2ccccc2CSc2ccccc21)CCCO,.,.,7.4,.,.,.,.
CC(=O)NCCc1ccc(C(=O)COC(=O)C2CCCCC2)cc1,71.9*,2.2,-2.6,.,.,.,34.0
CCOC(=O)COc1cccc2c(=O)n(CC(=O)NCc3ccc(F)cc3)ccc12,60.4*,-10.1,-6.6,-1.2,22.2,-6.2,84.1*
Cc1cc(C)nc(Sc2ncnc(N)c2[N+](=O)[O-])n1,55.8*,3.3,0.1,4.7,4.0,3.9,-1.0
CCCCCN1C=CC(=C2C(=O)c3ccccc3C2=O)C=C1,89.3*,-11.7,14.8,1.3,51.2*,0.3,89.2*
CSC(=Nc1ccccc1)N=C(SCc1ccccc1)N(C)C,73.6*,-11.3,.,.,.,.,39.1
CN(C)c1ccc2c(c1)OC(N)=C(C#N)C2c1cccc(F)c1 (stereo not given),66.0*,.,6.5,-10.1,10.4,-2.9,90.3*
CSCCC(NC(=O)Nc1cccc(C(F)(F)F)c1)C(=O)O (stereo not given),.,.,-1.7,.,.,.,.
COC(=O)c1ccc(-n2c(C)cc(C=NNc3nc(C)cc(=O)[nH]3)c2C)cc1,.,.,1.4,.,.,.,.
COc1ccc(-c2ccnc3cc(C(=O)O)nn23)cc1,84.1*,-34.2,6.6,-25.4,-0.1,7.8,-9.2
COc1ccc(NC(=O)Nc2cccc3c2OC(CN(C)C(=O)NC(C)C)C(C)CN(C(C)CO)C3=O)cc1 (stereo not given),.,.,3.2,.,.,.,.
CC(=NN1CCN(Cc2cccc3ccccc23)CC1)c1cccnc1,.,.,13.8,.,.,.,.
O=C(Nc1ccccc1)c1cnc2n(c1=O)CCS2,56.1*,-3.0,-0.9,0.5,2.9,1.8,-38.8
COc1ccc(OC)c(C2C=C(c3ccc(C)c(C)c3)Nc3nnnn32)c1 (stereo not given),68.7*,2.5,-1.0,10.4,31.0,.,3.1
CN1CCC(=O)N(C(CC#N)c2ccccc2)CC1 (stereo not given),.,.,8.3,.,.,.,.
O=c1[nH]c(=O)n(CCCc2ccccc2)cc1-c1ccccc1,63.0*,0.5,.,.,.,.,-15.4
SMILES,PrP 5UTR inh,PrPC TRFRET,Mtb hypoxia rep,RecA intein inh,BJeLR lethal,SARS 3CLpro inh,PrP UTR cherry
CCOC(=O)C1(Cc2ccccc2)CCCN(CCO)C1 (stereo not given),-64.1,2.4,2.2,3.7,-3.5,-4.4,.
CC(C)(C)OC(=O)NCCCCC(NC(=O)c1nc[nH]c1C(=O)NCC(=O)OCc1ccccc1)C(=O)OC(C)(C)C (stereo not given),.,.,12.6,.,.,.,.
CC(=O)OCC(=O)Nc1ccccc1C,76.2*,8.0,-6.3,0.2,-2.5,-3.4,-7.8
CN1CCN(c2ccc(NC(=O)N3CCc4ccccc43)cc2)CC1,63.6*,0.2,3.7,-1.2,-6.2,-1.6,?
O=C(NCCc1ccccc1)c1ccc2c(c1)OCO2,58.1*,-1.4,14.1,0.1,5.0,0.5,?
O=C(CC(O)CCc1ccccc1)c1ccc(O)cc1 (stereo not given),79.3*,10.7,.,.,.,.,-16.2
c1cc(-c2cn(CC3CCC(C4CCC(Cn5cc(-c6ccsc6)nn5)O4)O3)nn2)cs1 (stereo not given),.,.,1.6,.,.,.,.
C[C@H](CO)N1C[C@H](C)[C@@H](CN(C)S(C)(=O)=O)Oc2ccc(NS(=O)(=O)c3cn(C)cn3)cc2C1=O,89.8*,-4.7,4.8,.,.,.,1.3
CCSC(=O)N=Nc1ccc(O)cc1,55.8*,-11.3,.,.,.,.,0.6
COC(=O)c1cc(S(=O)(=O)N2CCOCC2)c(Cl)cc1N1CCOCC1,-32.5,-1.4,9.9,.,-4.4,-2.4,.
O=C(NCCN1CCOCC1)c1ccncc1,-21.1,-4.2,9.2,-0.3,-9.7,-5.1,.
CC(=NNC(=O)c1cccc(S(=O)(=O)N2CCCC2)c1)c1cccs1,.,.,11.1,.,.,.,.
O=C(/C=C\Nc1ccc2c(c1)OCO2)c1ccccn1,80.5*,-2.6,1.2,-16.1,11.3,6.3,77.6*
CN(C(=O)c1cc2ccccc2oc1=O)C1(C)CCS(=O)(=O)C1 (stereo not given),81.3*,0.5,3.4,-7.9,3.0,5.2,-4.4
CCn1c(SCC(=O)NN=C/C=C/c2ccco2)nnc1-c1ccccc1,.,.,5.9,.,.,.,.
CC(=O)c1cnc(N(C)C)s1,-15.7,-7.3,.,-3.2,-2.0,0.5,.
COc1ccc2nc(Sc3c([N+](=O)[O-])nc(C)n3Cc3ccccc3)[nH]c2c1,.,6.5,9.2,29.4,-12.8,2.3,.
COc1ccc(N=Nc2ccc(O)c3ncccc23)cc1,13.4,-7.4,4.0,10.3,26.1,1.9,.
COc1ccc(CN2CCC3C=CCc4cccc(c43)C2)cc1 (stereo not given),.,.,4.2,.,.,.,.
Cc1cccc(C(=O)NC2c3ccccc3CC2O)n1 (stereo not given),.,.,9.5,.,.,.,.
CC(C)C[C@H]1C(=O)N2CCCC2[C@]2(O)O[C@](NC(=O)[C@@H]3C=C4c5cccc6[nH]cc(c56)CC4N(C)C3)(C(C)C)C(=O)N12 (stereo not given in full),-10.3,.,.,?,-5.6,3.2,.
COC(=O)C1=C(c2ccc(OC(F)(F)F)cc2)CC2CCC1N2C(=O)NC(C)C (stereo not given),.,.,-0.1,.,.,.,.
COc1cccc(C=NNC(=O)C(c2ccncc2)N2CCOCC2)c1 (stereo not given),.,.,6.9,.,.,.,.
CCCCCCOc1ccc(N2C(=O)CC(S/C(N)=N/N=C(C)c3cccs3)C2=O)cc1 (stereo not given),.,.,9.5,.,.,.,.
CCCS(=O)(=O)c1cnc(C2COc3ccccc3O2)nc1N (stereo not given),85.7*,-3.1,7.7,-1.3,20.0,3.1,82.9*
